Source: the supplement of paper PMC6555819

Key:
Experiment in all cases: PBM binding z-score (relative to random genomic background probes); higher = stronger binding; sequences stand for … in GC…GCGATTGACAGCGTAGAATGAAGG
[1] = test system: FXR:RXRa (NR concentration 270 nM, RXRa partner concentration 90 nM)
Procedure, shortened: (§1)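 Ligand-free nuclear receptor dimers were bound for 1 h to custom Agilent 4×180K protein-binding microarrays. Detection used antibodies against each partner (one per run). Binding z-scores rest on regression-normalized fluorescence, with random background probes as the reference.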

[2] = test system: LXRa:RXRa (NR concentration 270 nM, RXRa partner concentration 90 nM)
Procedure, shortened: as §1

[3] = test system: LXRa homodimer (NR concentration 270 nM)
Procedure, shortened: as §1

[4] = test system: LXRb:RXRa (NR concentration 270 nM, RXRa partner concentration 90 nM)
Procedure, shortened: as §1

[5] = test system: LXRb homodimer (NR concentration 270 nM)
Procedure, shortened: as §1

[6] = test system: PPARa:RXRa (NR concentration 270 nM, RXRa partner concentration 90 nM)
Procedure, shortened: as §1

[7] = test system: PPARg:RXRa (NR concentration 180 nM, RXRa partner concentration 90 nM)
Procedure, shortened: as §1

[8] = test system: PPARg:RXRa 270nM:90nM, anti-RXR (NR concentration 270 nM, RXRa partner concentration 90 nM)
Procedure, shortened: as §1

[9] = test system: PPARg:RXRa 30nM:10nM, anti-RXR (NR concentration 30 nM, RXRa partner concentration 10 nM)
Procedure, shortened: as §1

[10] = test system: PPARg:RXRa 90nM:30nM, anti-RXR (NR concentration 90 nM, RXRa partner concentration 30 nM)
Procedure, shortened: as §1

[11] = test system: PPARg:RXRa DBDmut IVT, anti-RXR (DBD mutation: RXRa K156A/R161A, NR concentration 270 nM, RXRa partner concentration 90 nM)
Procedure, shortened: as §1

[12] = test system: PPARg:RXRa IVT, anti-PPARg (NR concentration 270 nM, RXRa partner concentration 90 nM)
Procedure, shortened: as §1

[13] = test system: PPARg DBDmut:RXRa IVT, anti-PPARg (DBD mutation: PPARg1 K132A/R137A, NR concentration 270 nM, RXRa partner concentration 90 nM)
Procedure, shortened: as §1

[14] = test system: PPARg DBDmut IVT, anti-PPARg (DBD mutation: PPARg1 K132A/R137A, NR concentration 270 nM)
Procedure, shortened: as §1

[15] = test system: PPARg homodimer (NR concentration 180 nM)
Procedure, shortened: as §1

[16] = test system: PXR:RXRa (NR concentration 270 nM, RXRa partner concentration 90 nM)
Procedure, shortened: as §1

[17] = test system: PXR homodimer (NR concentration 270 nM)
Procedure, shortened: as §1

[18] = test system: RARa:RXR (NR concentration 270 nM, RXRa partner concentration 90 nM)
Procedure, shortened: as §1

[19] = test system: RARa homodimer (NR concentration 270 nM)
Procedure, shortened: as §1

[20] = test system: RARb:RXRa (NR concentration 270 nM, RXRa partner concentration 90 nM)
Procedure, shortened: as §1

Sequence | PBM binding z-score [1] | PBM binding z-score [2] | PBM binding z-score [3] | PBM binding z-score [4] | PBM binding z-score [5] | PBM binding z-score [6] | PBM binding z-score [7] | PBM binding z-score [8] | PBM binding z-score [9] | PBM binding z-score [10] | PBM binding z-score [11] | PBM binding z-score [12] | PBM binding z-score [13] | PBM binding z-score [14] | PBM binding z-score [15] | PBM binding z-score [16] | PBM binding z-score [17] | PBM binding z-score [18] | PBM binding z-score [19] | PBM binding z-score [20]
AATACAGGGTCACAAGGCCAGAGTAGGTACGAAT | 6.89 | 5.61 | 1.21 | 4.47 | 1.18 | 5.99 | 7.38 | 6.69 | 3.96 | 5.46 | 3.6 | 5.38 | 1.96 | 1.5 | 1.69 | 4.03 | 0.719 | 4.97 | 1.18 | 4.6
CCTACTGGGCCATCAGGTCATTGCTATCAACGTT | 1.55 | 1.63 | 1.36 | 1.64 | -0.479 | 2.83 | 2.62 | 3.75 | 1.26 | 2.92 | 4.86 | 4.95 | 0.318 | -0.34 | 1.02 | 1.75 | 0.209 | 2.17 | -0.0297 | 2.35
TATTGTAGATCAACAGGAGGTTAAGAAAGATCGA | 0.217 | 1.55 | 0.577 | 1.03 | 0.546 | 1.46 | 0.641 | 0.531 | 0.596 | 0.68 | 0.634 | 1.7 | 1.31 | 1.13 | 0.72 | 0.93 | 0.0451 | 0.904 | 0.431 | 0.665
TTACCAAGGTGAAGGTCGTAGATCCCTCTGTAGA | 0.719 | 0.647 | -0.474 | 0.573 | -0.742 | 2.43 | 3.49 | 3.86 | 2.16 | 3.43 | 1.02 | 3.32 | -0.72 | -0.483 | -0.867 | 0.858 | -0.255 | 1.4 | -0.36 | 2.01
TCTCGGAGGACACGAAAGGTCAGAGATCGACATC | 3.24 | 3.71 | 2.64 | 3.32 | 0.0145 | 3.65 | 1.5 | 2.75 | 2.97 | 2.88 | 1.64 | 1.91 | 0.484 | 0.156 | 2.63 | 3.95 | 0.205 | 4.31 | 0.638 | 4.4
CAAACTAAGTCACCGGAAGGTCAAAGTCCGCATG | 3.59 | 3.86 | 3.92 | 3.75 | 1.12 | 4.07 | 2.05 | 2.78 | 0.812 | 2.18 | 2.44 | 2.88 | 0.787 | 1.14 | 2.8 | 3.98 | 1.63 | 4.43 | 1.48 | 3.46
